The target of experiment [1] is Phospholipid hydroperoxide glutathione peroxidase GPX4 (Homo sapiens) (UniProt P36969). Kind of experiment: Primary qHTS Assay for Inhibitors of Recombinant Selenoprotein Glutathione Peroxidase 4 (GPX4) (AID 1845192). Also: nearly all actives have a fitted effect of over 65% in size. Also: potency is read from the fitted curve at half-maximal effect. As to activity change, negative = inhibition: % is scaled to controls: 0 for no effect and ±100 for the full control effect. Particulars: recombinant GPX4, GR-coupled NADPH fluorescence, 15 min; series mostly up to 50 µM. In outline: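 NADPH consumption, followed by fluorescence at 340/450 nm between 0 and 15 min, reports GPX4 activity via coupled glutathione reductase (100 nM). Enzyme 200 nM was pre-exposed to compound 30 min; 0.5 mM cumene hydroperoxide and 1 mM GSH served as substrates.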
Sequence of Phospholipid hydroperoxide glutathione peroxidase GPX4 (Homo sapiens) (P36969 whole entry, looked up): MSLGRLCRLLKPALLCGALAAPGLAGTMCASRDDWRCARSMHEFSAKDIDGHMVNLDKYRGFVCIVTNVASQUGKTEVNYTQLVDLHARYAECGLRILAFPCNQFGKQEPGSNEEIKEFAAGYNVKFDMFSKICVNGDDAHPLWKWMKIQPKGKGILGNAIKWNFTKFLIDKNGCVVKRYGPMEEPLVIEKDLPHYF

Experiment [2] deals with Luciferin 4-monooxygenase (Photinus pyralis) (UniProt P08659). Kind of experiment: Primary firefly luciferase (FLuc) qHTS assay for identification of artifact compounds. (AID 1845220). Also: nearly all actives have a fitted effect of over 60% in size. Also: potency is read from the fitted curve at half-maximal effect.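 As to activity change, negative = inhibition: plate controls were DMSO vehicle for no effect and no enzyme for full effect.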 Particulars: purified firefly luciferase, luminescence, 5 min; series mostly up to 54.1 µM. In short, it runs like this: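 Compounds sat 15 min at room temperature with 10 uM luciferin and 10 uM ATP (pH 7.6 Tris acetate). Firefly luciferase (10 nM final) was then added, and luminescence was read 5 min later. Data normalized to no-enzyme and DMSO controls were Hill-fitted.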

Experiment [3] in a line: Primary fluorescence-based thiol-reactive (MSTI) qHTS assay for identification of artifact compounds. (AID 1845221). Also: nearly all actives have a fitted effect of over 65% in size. Also: potency is read from the fitted curve at half-maximal effect.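 As to activity change, negative = thiol reactive: thiol-reactive compounds lower the probe fluorescence signal.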 As to conditions: MSTI thiol-reactivity probe, 1 h; series mostly up to 53.8 µM. In short, it runs like this: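 One-hour, room-temperature, dark incubation of compound with 4 uM MSTI in PBS (pH 7.4, 2% DMSO) precedes a fluorescence read at 525 nm excitation, 598 nm emission; Hill-equation fitting yields concentration-response values.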

Experiment [4] has as its system Nanoluciferase (engineered Oplophorus gracilirostris luciferase). Kind of experiment: Primary Nanoluciferase (NLuc) qHTS assay for identification of artifact compounds. (AID 1845222).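 Also: 0% = DMSO and -100% = no enzyme.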 Particulars: NLuc-conditioned medium, Nano-Glo luminescence, 5 min; series mostly up to 54.1 µM. In short, it runs like this: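 Luminescence from secreted NLuc (filtered, 1:55-diluted S16 cell medium) read 5 min after Nano-Glo substrate; compounds preincubated 15 min, RT. Hill fits of inhibition normalized to DMSO and no-enzyme.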

The nature of experiment [5]: Primary redox qHTS assay for identification of artifact compounds. (AID 1845223).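 Also: 0% = DMSO and 100% = reference compound.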 As to conditions: Amplex Red/HRP redox cycling with DTT, fluorescence; series mostly up to 53.8 µM. In short, it runs like this:
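Amplex Red (25 uM) and HRP (250 mU/mL) in HBSS, with compounds for 15 min, then 250 uM DTT for 30 min, room temperature, dark. Fluorescence 525/598 nm read; normalized to DMSO and 10 uM DA3003; Hill fit.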

A number with no mark means an inactive call. Records with an inconclusive call do not appear. Activity calls are given as the source filed them. Calls follow the shape of the dose curve; as a rule, active = well fitted curve in the direction sought with a large enough effect; inconclusive = small, poorly fitted or top-dose-only effect, or another doubt; inactive = no such curve, though single readings can be large; an effect the other way counts as inactive or inconclusive.

Take `COc1cc(/C=C/C(=O)OC[C@H]2O[C@@](CO)(O[C@H]3O[C@H](CO)[C@@H](O)[C@H](O)[C@H]3O)[C@@H](OC(=O)/C=C/c3ccc(O)c(OC)c3)[C@@H]2O)ccc1O`: the Potency result in experiment [1], in experiment [2], in experiment [4] and in experiment [5] was “inactive” each time. Further, in experiment [3], the Potency is 3.54 µM (active).
Turning to `Cc1ccc(NC(=O)c2ccc(CN3CC[C@H](N(C)C)C3)c(C(F)(F)F)c2)cc1Nc1nccc(-c2cncnc2)n1`, the Potency result in experiment [1], in experiment [2], in experiment [3], in experiment [4] and in experiment [5] was “inactive” each time.
For `C=CC(C)(O)CC/C=C(\C)C(=O)OC1C(O)C(CO)OC(OC(=O)C23CCC(C)(C)CC2C2=CCC4C5(C)CCC(OC6OC(COC7OCC(OC(C)=O)C(O)C7OC7OC(COC(C)=O)C(O)C(O)C7O)C(O)C(O)C6O)C(C)(C)C5CCC4(C)C2(C)C(O)C3O)C1OC1OCC(OC2OCC(O)C(OC3OCC(O)C(O)C3O)C2O)C(O)C1O` (centres undefined), the outcome in experiment [1] is “inactive [at 9.73 µM]”. Further, the activity change, negative = inhibition in experiment [2] is 0.903% [at 6.45 µM]. Also, the activity change, negative = thiol reactive in experiment [3] was 213% [at 6.41 µM]. For the same molecule, the activity, negative = inhibition in experiment [4] is 2.81% [at 6.45 µM]. Further, the redox activity (% of DA3003) in experiment [5] is -2.76% [at 6.41 µM].
As for `NC(=O)C(CCC(F)(F)F)N(Cc1ccc(-c2ncon2)cc1F)S(=O)(=O)c1ccc(Cl)cc1` (centres undefined), the Potency entry in experiment [1], in experiment [2], in experiment [3], in experiment [4] and in experiment [5] was “inactive” each time.
Take `COc1ccc(/C=C/C(=O)O[C@@H]2[C@@H](O)[C@@H](O)[C@H](O[C@@H]3C=C(CO)[C@H]4[C@H](O[C@@H]5O[C@H](CO)[C@@H](O)[C@H](O)[C@H]5O)OC=C[C@H]43)O[C@H]2C)cc1O`: the Potency result in experiment [1], in experiment [2], in experiment [4] and in experiment [5] was “inactive” in each case. Further, the Potency in experiment [3] is 3.98 µM (active).
Regarding `CC1(C)CC[C@]2(C(=O)O)CC[C@]3(C)C(=CCC4[C@@]5(C)C[C@@H](O)[C@H](O)C(C)(C)C5CC[C@]43C)C2C1` (some centres undefined), the Potency result in experiment [1], in experiment [2], in experiment [3], in experiment [4] and in experiment [5] was “inactive” in each case.
For `CC1(C)CC2=C3C=CC4C5(C)CCC(O)C(C)(C)C5CCC4(C)C3(C)CCC2(C)C(O)C1` (centres undefined), the Potency entry in experiment [1], in experiment [2], in experiment [4] and in experiment [5] was “inactive” in each case. Also, in experiment [3], the Potency was 11.6 µM (active).
`CC(=O)OC12COC1CC(O)C1(C)C(=O)C(O)C3=C(C)C(OC(=O)C(O)C(NC(=O)OC(C)(C)C)c4ccccc4)CC(O)(C(OC(=O)c4ccccc4)C21)C3(C)C` (centres undefined): the Potency result in experiment [1], in experiment [2], in experiment [3], in experiment [4] and in experiment [5] was “inactive” throughout.
Take `CN(C)c1nc(NC2CCC(NC(=O)c3ccc(F)c(F)c3)CC2)nc2ccccc12` (centres undefined): the Potency result in experiment [1], in experiment [2], in experiment [3], in experiment [4] and in experiment [5] was “inactive” each time.
Turning to `O=C(Nc1ccc(Cl)cc1F)c1ccccc1O`, the Potency result in experiment [1], in experiment [3], in experiment [4] and in experiment [5] was “inactive” in each case. Besides, the Potency in experiment [2] was 1.2 µM (active).
Take `COc1ccc(CNC(=O)c2sc3nc(C)cc(C)c3c2N)cc1`: the Potency result in experiment [1], in experiment [2], in experiment [3], in experiment [4] and in experiment [5] was “inactive” in each case.
Turning to `COc1nc2sc(C(=O)NC3CC3)c(N)c2c(C)c1Cl`, the Potency result in experiment [1], in experiment [2], in experiment [3] and in experiment [4] was “inactive” in each case.
With `CC1OC(OC2C(CO)OC(OCC3OC(OC(=O)C45CCC(C)(C)CC4C4=CCC6C7(C)CCC(OC8OC(CO)C(O)C(OC9OC(CO)C(O)C(O)C9O)C8O)C(C)(C)C7CCC6(C)C4(C)CC5)C(O)C(O)C3O)C(O)C2O)C(O)C(O)C1OC1OC(CO)C(O)C(O)C1O` (centres undefined), the activity change, negative = inhibition in experiment [1] was -8.53% [at 9.73 µM]; in experiment [2], -3.46% [at 11.6 µM]. Besides, the activity change, negative = thiol reactive in experiment [3] was 208% [at 11.5 µM]. In addition, in experiment [4], the activity, negative = inhibition is 1.03% [at 11.6 µM]. In experiment [5], the redox activity (% of DA3003) was 10.1% [at 11.5 µM].
Consider `CC1CCN(C(=O)CC#N)CC1N(C)c1ncnc2[nH]ccc12` (centres undefined), for which the Potency result in experiment [1], in experiment [2], in experiment [3], in experiment [4] and in experiment [5] was “inactive” throughout.
`CCOC(=O)C(CCc1ccccc1)NC(C)C(=O)N1C(=O)N(C)CC1C(=O)O` (centres undefined): the Potency result in experiment [1], in experiment [2], in experiment [3], in experiment [4] and in experiment [5] was “inactive” each time.
Turning to `COc1c(C)c(OCC(O)C(C)(C)O)cc2c1COC2=O` (centres undefined), the Potency entry in experiment [1], in experiment [2], in experiment [3], in experiment [4] and in experiment [5] was “inactive” in each case.
For the molecule `CC1(c2nc3c(C(N)=O)cccc3[nH]2)CCCN1` (centres undefined), the Potency result in experiment [1], in experiment [2], in experiment [3], in experiment [4] and in experiment [5] was “inactive” each time.
On to `COc1ccc(C2=N[C@@H](c3ccc(Cl)cc3)[C@@H](c3ccc(Cl)cc3)N2C(=O)N2CCNC(=O)C2)c(OC(C)C)c1`, for which the Potency entry in experiment [1], in experiment [2], in experiment [3], in experiment [4] and in experiment [5] was “inactive” in each case.
In the case of `CN(C)C/C=C/C(=O)Nc1cc2c(Nc3ccc(F)c(Cl)c3)ncnc2cc1OC1CCOC1` (centres undefined), the Potency entry in experiment [1], in experiment [2], in experiment [3], in experiment [4] and in experiment [5] was “inactive” in each case.
Consider `C=C[C@H]1CN2CC[C@H]1C[C@@H]2C(O)c1ccnc2ccc(OC)cc12` (some centres undefined), for which the Potency result in experiment [1], in experiment [2], in experiment [3], in experiment [4] and in experiment [5] was “inactive” throughout.
Consider `NC(=O)c1cccc2cn(-c3ccc(C4CCCNC4)cc3)nc12` (centres undefined), for which the Potency in experiment [1] is 20.2 µM (active). For the same molecule, the Potency entry in experiment [2], in experiment [3], in experiment [4] and in experiment [5] was “inactive” each time.
In the case of `CC(C)C(N)C(=O)OCCOCn1cnc2c(=O)[nH]c(N)nc21` (centres undefined), the Potency entry in experiment [1], in experiment [2], in experiment [3], in experiment [4] and in experiment [5] was “inactive” in each case.
Regarding `COc1cc(OC)cc(C(=O)Nc2ccc(Cl)c(-c3nc4ccc(N(C)C)cc4[nH]3)c2)c1`, the Potency result in experiment [1], in experiment [4] and in experiment [5] was “inactive” in each case. Moreover, the Potency in experiment [2] was 8.49 µM (active); in experiment [3], 3.77 µM (active).
